Inconclusive results are not listed. The source made the active and inactive calls. Calls come from the whole dose curve; as a rule, active = well fitted inhibition curve with a large enough effect; inconclusive = small, poorly fitted or top-dose-only effect; inactive = no such curve, though single readings can be large or run the other way.
Note: nearly all actives have a fitted effect of over 80% in size.
Potency is the fitted concentration of half-maximal effect.

Sequence of N-terminal Xaa-Pro-Lys N-methyltransferase 1 (Homo sapiens) (Q9BV86 whole entry, looked up): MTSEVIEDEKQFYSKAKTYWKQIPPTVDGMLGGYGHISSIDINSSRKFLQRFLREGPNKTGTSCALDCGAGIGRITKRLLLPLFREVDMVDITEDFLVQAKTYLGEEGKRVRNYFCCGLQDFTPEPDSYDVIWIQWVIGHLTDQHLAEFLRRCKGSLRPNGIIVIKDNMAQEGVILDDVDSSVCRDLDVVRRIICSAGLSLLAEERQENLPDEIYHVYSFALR

For the experiment, the target named is N-terminal Xaa-Pro-Lys N-methyltransferase 1 (Homo sapiens) (UniProt Q9BV86). The experiment in a line: qHTS Assay for Inhibitors of N-terminal methyltransferase 1 (NTMT1): ThioGlo3 Assay Confirmatory Screen, Round 1. As to conditions: NTMT1 SAHH-coupled ThioGlo3 fluorescence, 30 min; series mostly up to 56.8 µM. The method, boiled down:
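Human NTMT1 at 125 nM was preincubated 1 min at room temperature with compounds at various concentrations or 1 uM RCC1-6 control. Substrate mix (100 uM SAM, 10 uM SAHH, 15 uM ThioGlo3) was added, and fluorescence (Ex 340/Em 450 nm) was read at start and after 30 min, normalized to background.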
Consider `O=S(=O)(O)c1ccc(Nc2ncnc3c2ncn3[C@@H]2O[C@H](CO)[C@@H](O)[C@H]2O)cc1`, for which the Potency result was “inactive”.

As to `C[C@H](Cc1ccccc1)Nc1ncnc2c1ncn2[C@@H]1O[C@H](CO)[C@@H](O)[C@H]1O`, the Potency entry is “inactive”.

On to `Nc1ncnc2c1ncn2[C@@H]1O[C@H](COP(=O)(O)OP(=O)(O)OP(=O)(O)OP(=O)(O)OC[C@@H]2O[C@H](n3cnc4c(N)ncnc43)[C@@H](O)C2O)C(O)[C@H]1O` (stereo partly specified), for which the Potency result was “inactive”.

Turning to `Nc1nc(Cl)nc2c1ncn2[C@H]1C[C@H](O)[C@@H](CO)O1`, the Potency result is “inactive”.

On to `COc1cc2nc(N3CCCCC3)nc(NC3CCN(C)CC3)c2cc1OC`, for which the Potency was 27.1 µM (active).

With `CNc1ncnc2c1ncn2[C@@H]1O[C@H](COP(=O)(O)O)[C@@H](O)[C@H]1O`, the Potency entry is “inactive”.

Regarding `CNC(=O)c1cnn(-c2nc(N)c3ncn([C@@H]4O[C@H](CO)[C@@H](O)[C@H]4O)c3n2)c1`, the Potency entry is “inactive”.

As to `Nc1nc(=S)c2ncn([C@H]3O[C@@H](CO)[C@@H](O)[C@@H]3O)c2[nH]1`, the Potency was 13 µM (active).

For the compound `COc1cc2c(NC3CCN(C(C)C)CC3)nc(N3CCCN(C(C)C)CC3)nc2cc1OCCCN1CCCC1`, the Potency was 27.1 µM (active).

`Nc1nc(Cl)nc2c1ncn2[C@@H]1O[C@H](CO)C(O)[C@H]1O` (stereo partly specified): the Potency result is “inactive”.

Turning to `COC1C(O)C(CO)OC1n1cnc2c(NC3CCCCC3)ncnc21` (stereo unspecified), the Potency result was “inactive”.

For `COc1cc2nc(N3CCCN(C)CC3)nc(NC3CCN(Cc4ccccc4)CC3)c2cc1OC`, the Potency is 27.1 µM (active).

As for `NC[C@H]1O[C@@H](n2cnc3c(N)ncnc32)[C@H](O)[C@@H]1O`, the Potency result is “inactive”.

On to `COc1cc2c(NC3CCN(C(C)C)CC3)nc(N3CCCN(C(C)C)CC3)nc2cc1OCCOCCN(C)C`, for which the Potency was 24.1 µM (active).

Take `COc1cc2c(NC3CCN(C(C)C)CC3)nc(N3CCCN(C)CC3)nc2cc1OCCCN1CCCCC1`: the Potency is 24.1 µM (active).

As to `COc1cc2c(NC3CCN(C)CC3)nc(N3CCN(C)CC3)nc2cc1OCCCN(C)C`, the Potency is 24.1 µM (active).

On to `OCC1OC(n2cnc3c(=S)nc[nH]c32)C(O)C1O` (stereo unspecified), for which the Potency was 13.6 µM (active).

On to `CC(C)=CCNc1ncnc2c1ncn2[C@@H]1O[C@H](CO)[C@@H](O)[C@H]1O`, for which the Potency was 13.6 µM (active).

`OC[C@H]1O[C@@H](n2cnc3c(NC4CCCCC4)ncnc32)[C@H](O)[C@@H]1O`: the Potency entry was “inactive”.

`Nc1ncnc2c1ncn2[C@H]1O[C@@H](CO)[C@@H](O)[C@H]1N`: the Potency entry was “inactive”.

As for `COc1cc2nc(N3CCCN(C)CC3)nc(NC3CCNCC3)c2cc1OC`, the Potency was 21.5 µM (active).

As to `CNc1ncnc2c1ncn2[C@@H]1O[C@H](CO)[C@@H](O)[C@@H]1O`, the Potency result was “inactive”.

On to `COc1cc2c(NC3CCN(C)CC3)nc(N3CCCN(C)CC3)nc2cc1OCCCCCN`, for which the Potency is 24.1 µM (active).

Consider `COc1cc2c(NC3CCN(C(C)C)CC3)nc(N3CCCN(CC4CCCCC4)CC3)nc2cc1OCCCN1CCCC1`, for which the Potency was 24.1 µM (active).

As for `COc1cc2c(NC3CCN(C(C)C)CC3)nc(N3CCCCCC3)nc2cc1OCCCN1CCCCC1`, the Potency is 24.1 µM (active).

Consider `COc1cc2c(NC3CCN(C4CCCCC4)CC3)nc(N3CCCN(C(C)C)CC3)nc2cc1OCCCN1CCCCC1`, for which the Potency is 24.1 µM (active).

As to `Nc1ncnc2c1ncn2C1OC(COP(=O)(O)O)C(O)C1O` (stereo unspecified), the Potency entry was “inactive”.

In the case of `COc1cc2c(NC3CCN(C(C)C)CC3)nc(N3CCCN(c4ccccc4)CC3)nc2cc1OCCCN1CCCC1`, the Potency was 17.1 µM (active).

For the compound `COCCCCOc1cc2nc(N3CCCN(C)CC3)nc(NC3CCN(C)CC3)c2cc1OC`, the Potency is 24.1 µM (active).

`COc1cc2c(NC3CCN(C)CC3)nc(N3CCCCC3)nc2cc1OCCOCCN1CCCC1`: the Potency is 27.1 µM (active).

As for `COc1cc2c(NC3CCN(CC4CCCCC4)CC3)nc(N3CCCCC3)nc2cc1OCCCN1CCCCC1`, the Potency was 17.1 µM (active).

As to `Nc1ncnc2c1ncn2[C@@H]1O[C@H](CO)C(O)[C@H]1O` (stereo partly specified), the Potency was 1.36 µM (active).

On to `CNCCCOc1cc2nc(N3CCCN(C)CC3)nc(NC3CCN(C)CC3)c2cc1OC`, for which the Potency is 24.1 µM (active).

For the compound `CCN1CCCN(c2nc(NC3CCN(C(C)C)CC3)c3cc(OC)c(OCCCN4CCCC4)cc3n2)CC1`, the Potency is 24.1 µM (active).

With `COC1C(CO)OC(n2cnc3c(=O)[nH]cnc32)C1O` (stereo unspecified), the Potency result was “inactive”.

As to `CNc1ncnc2c1ncn2[C@@H]1O[C@H](CO)C(O)[C@H]1O` (stereo partly specified), the Potency entry is “inactive”.
